The results in this text go back to PubChem BioAssay (NCI).

Compounds without any hit were thinned out: in the full panel of roughly 83,000, 20% have a hit.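 Interpretation: 100, growth as untreated; towards 0, rising growth inhibition; 0, no net growth; 0 to -100, cell death. Compounds scoring below 10 were considered active.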 Unmarked numbers belong to inactive results. Calls of active or inactive are those of the source.

The experiment concerns SN12C renal. The experiment can be described thus: NCI-60 one-dose screen, 48 h (100 = growth as untreated, 0 = no growth, -100 = all killed). To be noted: 10 µM unless noted. The protocol: Growth inhibition of the SN12C human tumor cell line is measured as a screen for anti-cancer activity. Cells are grown in 96 well plates and exposed to the test compound for 48 hours. Compounds are tested at a single concentration, which is 10^-5 M for most compounds. The reported endpoint is percent growth (GI% or GIPRCNT), where numbers from 0 - 100% represent growth inhibition, and numbers from -100% - 0 represent cell death. For example, a value of 40 represents 60% growth inhibition. A value of 0 means no net growth occurred over the course of the experiment. A value of -40 indicates 40% of cells at the beginning of the experiment died by the end of the experiment. A value of -100 means all cells are dead at the end of the experiment.
NCI-60 Human Tumor Cell Lines Screen was performed using the standard one-dose NCI protocol, which is described in more detail at https://dtp.cancer.gov/discovery_development/nci-60/default.htm.
Compounds with GIPRCNT values below 10 were considered active. Activity score was based on GIPRCNT using the following formula: […]
Score is 0 for GIPRCNT values of 100 or above, 50 for GIPRCNT values of 0, and 100 for GIPRCNT values of -100.
Turning to `O=C1OCC2=C1C(c1cccc(F)c1)c1cc3c(cc1N2CCO)OCCO3` (stereo not given), the growth was 31%.
For the compound `NC[C@@](O)(c1ccc(Cl)cc1)c1ccc(-c2cn[nH]c2)cc1`, the growth is 29.3%.
The result for `Cc1cc(Oc2ccccc2)ccc1Nc1ncnc2ccc(-c3cnc(Cl)c(NS(C)(=O)=O)c3)cc12` reads 35.6%; that for `CO[C@H]1C[C@@H]2CC[C@@H](C)[C@@](O)(O2)C(=O)C(=O)N2CCCC[C@H]2C(=O)O[C@H]([C@H](C)C[C@@H]2CC[C@@H](O)[C@H](OC)C2)CC(=O)[C@H](C)/C=C(\C)[C@@H](O)[C@@H](OC)C(=O)[C@H](C)C[C@H](C)\C=C/C=C/C=C/1C`, 44.3%; that for `O=C(Nc1nc2cccc(-c3ccc(CN4CCS(=O)(=O)CC4)cc3)n2n1)C1CC1`, 76.8%.
To `C=CCN(/C=C1/C(=O)O[C@H](COC)[C@@]2(C)C1=C(O)C(=O)C1=C2[C@H](OC(C)=O)C[C@]2(C)C(=O)CC[C@@H]12)CC=C` belongs 30.2%; to `CN1CC[C@H](c2c(O)cc(O)c3c(=O)cc(-c4ccccc4Cl)oc23)[C@H](O)C1`, 10.4%; to `Cn1c(Nc2ccc(C(F)(F)F)cc2)nc2cc(Oc3ccnc(-c4ncc(C(F)(F)F)[nH]4)c3)ccc21`, 59.8%.
As for `ClCc1ccc(-c2ccc(Cn3cnc4c(Cl)nc(Cl)nc43)cc2)cc1`, the growth is 26.1%.
To `CCN(CCCOc1ccc2c(Nc3cc(CC(=O)Nc4cccc(F)c4)[nH]n3)ncnc2c1)CCOP(=O)(O)O` belongs 79%; to `CCOC(=O)Sc1ncnc2nc[nH]c12`, 82.4%.
To `Cc1cc(N2CCOCC2)nc(N(CCNc2ccnc3cc(Cl)ccc23)Cc2cccs2)n1` belongs 42.3%.
For `COc1ccc2nc3cc(Cl)ccc3c(Nc3ccc(N(C)C)cc3)c2c1`, the growth was 91.1%.
To `CCc1cc2c(c3ccc(C(=O)CBr)cc13)CCCC2` belongs 99.7%; to `CCN(CC)CCN1C(=O)c2cccc3c(-c4ccc5c(c4)ncn5C4CCCCC4)ccc(c23)C1=O`, 23.8%; to `Clc1ccc2c(NCCNc3nc(N4CCCC4)nc4ccccc34)ccnc2c1`, 3.63% (active).
The result for `O=C(NOCCO)c1cc(CN2OCCCC2=O)c(F)c(F)c1Nc1ccc(I)cc1F` reads 49.5%; that for `Cc1cn(-c2cc(NC(=O)c3ccc(C)c(Nc4nccc(-c5cnccn5)n4)c3)cc(C(F)(F)F)c2)cn1`, 56.5%; that for `COc1cc(Nc2ncc(F)c(Nc3ccc4c(n3)NC(=O)C(C)(C)O4)n2)cc(OC)c1OC`, 36.6%.
With `CSc1nc2ncnc(SC)c2[nH]1`, the growth is 100%.
To `N#Cc1c(-c2ccc(C(F)(F)F)cc2)cc(NCC2CCS(=O)(=O)CC2)n2c1nc1ccccc12` belongs 82.3%; to `CC(=O)OCCC/C(=C\c1ccc2ccccc2c1)[N+](=O)[O-]`, -66.4% (active); to `CCCCCc1ccc(C)cc1OC(=O)CCl`, 110%.
For the compound `Cc1cc(Nc2ncc(Cl)c(Nc3ccccc3S(=O)(=O)C(C)C)n2)c(OC(C)C)cc1C1CCNCC1`, the growth is -87.2% (active).
To `COc1ccc(S(=O)(=O)N(C(C)=O)c2ccccc2/C=C/c2cc[n+]([O-])cc2)cc1` belongs 32.4%.
The result for `COc1cc(-c2nc(C(=O)Nc3ccc(C)cc3)nn2-c2ccc(F)c(F)c2)cc(OC)c1OC` reads 97.5%.
As for `CO[C@H]1C[C@@H]2CC[C@@H](C)[C@@](O)(O2)C(=O)C(=O)N2CCCC[C@H]2C(=O)O[C@H]([C@H](C)C[C@@H]2CC[C@@H](OC(=O)C(C)(CO)CO)[C@H](OC)C2)CC(=O)[C@H](C)/C=C(\C)[C@@H](O)[C@@H](OC)C(=O)[C@H](C)C[C@H](C)\C=C/C=C/C=C/1C`, the growth is 34.8%.
As for `CCNCCNc1cc(-c2ccc(Cl)c(Cl)c2)c(C#N)c2nc3ccccc3n12`, the growth was -68.9% (active).
To `C[C@@H]1COCCN1c1cc(C2([S@](C)(=N)=O)CC2)nc(-c2ccnc3[nH]ccc23)n1` belongs 41%.
On to `CCN(CC)CCCC(C)Nc1cc(-c2ccc(C(F)(F)F)cc2)c(C#N)c2nc3ccccc3n12` (stereo not given), for which the growth is -30.3% (active).
With `Cc1sc2c(c1C)c(=O)nc1c(-c3nc4ccccc4s3)n[nH]n12`, the growth is 96.7%.
For the compound `CCNC(=O)C#Cc1ccc2c(C(=Nc3ccc(CN(C)C)cc3)c3ccccc3)c(O)[nH]c2c1`, the growth is 36.5%.
`Nc1c(Cl)cccc1[N+](=O)[O-]`: the growth is 103%.
The result for `CC(=O)C1CC(C)CCC1C(C)C` (stereo not given) reads 83.8%.
The result for `C=C1C(=O)O[C@H]2[C@H]1CC/C(C=Nc1c(N)cc(C(F)(F)F)cc1C(F)(F)F)=C\CC[C@@]1(C)O[C@@H]21` reads -43.2% (active); that for `COc1cnc2c(c1)C(=O)c1c-2n(CCCn2ccnc2)c(=O)c2cc(Cl)ccc12`, 10%; that for `COc1c(C(NC(=O)c2ccccc2)c2sccc2C)cc(Cl)c2cccnc12` (stereo not given), 94.1%.
To `Nc1c2c(c(O)c3c1=C(CO)C=N3)=NCCS2=O` (stereo not given) belongs -33.2% (active); to `Cc1[nH]n(C(N)=S)c(=O)c1N=Nc1ccc(S(=O)(=O)Nc2ccncn2)cc1`, 97.6%.
Take `O=C(c1ccccc1)C(c1ccccc1)N1CCOCC1` (stereo not given): the growth was 101%.
